# Source: ChEMBL document CHEMBL1157539, “Thousands of chemical starting points for antimalarial lead identification” (Nature, 2010)
# System: Plasmodium falciparum
# Experiment: GSK_TCMDC: Inhibition of Plasmodium falciparum 3D7 in whole red blood cells, using parasite LDH activity as an index of growth. Test compounds present at 2uM
# Type: functional
row,SMILES,Inhibition [%]
1,CS(=O)(=O)c1ccc2[nH]c(-c3cc(-c4ccc(OCCN5CCOCC5)cc4)cnc3N)nc2c1.O=C(O)C(F)(F)F,100
2,C=CCn1c(=N)c(C(=O)NCc2ccc(F)cc2)cc2c(=O)n3cccc(C)c3nc21,92
3,CN1CCN(C(=O)CN2CCC3(CCC2=O)NC(=O)c2ccccc2O3)CC1 (stereo unspecified),99
4,CCNc1cc(C(=O)N[C@@H](Cc2ccccc2)[C@H](O)CNC2CCC(C(C)(C)C)CC2)cc(N2CCCC2=O)c1 (stereo partly specified),98
5,COc1ccc2c(NN=CC=Cc3ccccc3)ccnc2c1,100
6,O=[N+]([O-])c1ccc(/C=N/O)nc1,80
7,Cc1cccc2nc(-c3cccc(-c4cccc(CNC(C)C)c4)c3)[nH]c12.O=C(O)C(F)(F)F,100
8,CCc1cc(Br)c(CNCCCNc2cc(=O)c3ccccc3[nH]2)s1.Cl,90
9,N#CC(CC(=O)c1ccc(Cl)cc1)c1cccc(F)c1 (stereo unspecified),97
10,COc1cc(Br)c(NC(=O)Nc2ccc(C(F)(F)F)c(O[C@@H]3CCN(C)C3)c2)cc1OC.Cl,97
11,CC(C)C[C@@H](C(=O)N[C@@H](CCCCNC(=O)OCc1ccccc1)C(=O)Nc1nccs1)[C@H](C)N(O)C=O,99
12,O=C(N[C@@H](CC1CCCCC1)C(=O)NCCN1CCCCC1)c1ccc(O)c(-c2ccc(Cl)c(Cl)c2)c1,97
13,N=C(N)NN=CC(=O)Nc1ccc(Br)cc1.O=S(=O)(O)O,100
14,Cc1ccc2[nH]c3c(NCCCN(C)C)ncnc3c2c1,99
15,CC(C)(C)c1ccc(S(=O)(=O)Nc2cc(Cl)ccc2Cn2ccc(N3CCNCC3)nc2=O)cc1.O=C(O)C(F)(F)F,95
16,CC1CCN(Cc2ccc(NC(=O)c3cc4ccc5cccnc5c4[nH]3)cc2)CC1,100
17,Cc1cc(Nc2ccc(O)cc2)nc2cccc(O)c12,99
18,CCCNc1ccc2nccc(CCN3CCC(NCc4ccc5c(n4)NC(=O)CS5)CC3)c2n1,100

row,SMILES,Inhibition [%]
1,O=C(NC1CCCC1)c1ccc(N2CCC(NCc3cc4cc(Cl)ccc4[nH]3)CC2)cc1,91
2,CC1CN(Cc2cccc(-c3ccc(-c4nc5ccccc5[nH]4)cc3)c2)CC(C)O1.O=C(O)C(F)(F)F (stereo unspecified),90
3,Cc1ccc(NC(=O)Nc2ccc(Cl)c(C(F)(F)F)c2)cc1-c1ccc(C(=O)Nc2ccncc2)cc1,99
4,Oc1c(C(Nc2nc3ccccc3s2)c2ccccc2)ccc2cccnc12 (stereo unspecified),95
5,N#Cc1cccc(NC(=O)Nc2ccc(-c3ccc(-c4nc5cc(C(F)(F)F)ccc5[nH]4)cc3)cc2)c1,100
6,O=C(/C=C/c1ccc(C(F)(F)F)cc1)N1CCc2cc3nccc(N4CCN5CCC[C@H]5C4)c3cc21,86
7,COc1ccc(-c2cc(NCc3ccc(-n4ccnc4)cc3)nc(Nc3ccccc3)n2)cc1,100
8,O=C(CN1CCC2(CCC1=O)CC(=O)c1ccccc1O2)NCCN1CCOCC1 (stereo unspecified),100
9,COc1ccc(NC(=O)[C@H](Cc2ccccc2)Nc2cc(C)nc(NCCN3CCCC3)n2)cc1.O=C(O)C(F)(F)F,97
10,COc1ccccc1NS(=O)(=O)c1cc(C(=O)Nc2ccc(N3CCOCC3)c(S(=O)(=O)Nc3ccccc3Cl)c2)ccc1Cl,97
11,Cc1ccc(NC(=O)C2CCC2)cc1-c1ccc(C(=O)NCC2CC2)cc1,98
12,CSc1cccc(Nc2nc3ccc(S(=O)(=O)NC(C)C(C)C)cc3n2[C@H](C)C(C)(C)C)c1 (stereo partly specified),97
13,COc1ccc(CNC2CCN(C)CC2)cc1-c1ccc(S(=O)(=O)NC2CCC2)c(F)c1.O=C(O)C(F)(F)F,100
14,O=S(=O)(Nc1cccc(CCN2CCCCC2CCN2CCCC2)c1)c1ccc(-c2ccccc2)cc1 (stereo unspecified),99
15,CS(=O)(=O)c1cccc(-c2ccc3oc(C(N)=O)c(NC(=O)c4cccs4)c3c2)c1,86
16,CC(C)C[C@H](NC(=O)[C@H](Cc1ccccc1)NC(=O)CCN1C(=O)COc2ccc(C(=O)O)cc21)C(=O)NC(CC1CCCCC1)C(O)CC(=O)NCCCn1ccnc1.Cl.O (stereo partly specified),99
17,CS(=O)(=O)CCNCc1nc(-c2ccc3c(Nc4ccc(Oc5ccccn5)cc4)ccnc3c2)cs1,100
18,Cc1cccc2nc(-c3ccc(-c4cccc(NC(=O)CCc5c[nH]cn5)c4)cc3)[nH]c12,100
